According to PubChem BioAssay (Tox21):
Results filed as inconclusive are left out. Calls of active or inactive are those of the source. The call rests on the fitted dose curve.

Assays:
[1] = biological target: Acetylcholinesterase (Homo sapiens) (UniProt P22303); test: Acetylcholinesterase (AChE) small molecule antagonists: colormetric cell-based qHTS assay (AID 1347395); further: nearly all actives have a fitted effect of over 30% in size
How it was run: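 Homogeneous whole-cell format. SH-SY5Y cells seeded overnight, dosed with compound (30 min, 37 C, 5% CO2), then given DTNB/acetylthiocholine cocktail for 90 min at 37 C; colorimetric signal.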

[2] = biological target: Acetylcholinesterase (Homo sapiens) (UniProt P22303); test: Acetylcholinesterase (AChE) small molecule antagonists: enzyme-based qHTS assay (AID 1347397); settings: Potency: AChE enzyme activity inhibition; outcome: AChE enzyme activity inhibition; further: nearly all actives have a fitted effect of over 55% in size
How it was run: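 Tox21 library chemicals are tested in qHTS format against recombinant human AChE. The enzyme, dispensed at 50 mU/mL, sits with compound for 30 min at room temperature. A DTNB–acetylthiocholine cocktail follows, and colour is read after 10 min.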

[3] = biological target: Acetylcholinesterase (Homo sapiens) (UniProt P22303); test: Acetylcholinesterase (AChE) small molecule antagonists: fluorescence cell-based qHTS assay (AID 1347398); settings: Potency: AChE activity; outcome: AChE activity; further: nearly all actives have a fitted effect of over 50% in size
How it was run: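 Cellular AChE inhibition: SH-SY5Y cells treated with test chemical for 30 min at 37 C, then acetylthiocholine hydrolysis followed over 40 min at room temperature via thiocholine-reactive Thiolite Green fluorescence (490/520 nm).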

[4] = biological target: Acetylcholinesterase (Homo sapiens) (UniProt P22303); test: Acetylcholinesterase (AChE) small molecule antagonists: enzyme-based qHTS assay with human liver microsomes (AID 1347399); settings: Potency: qHTS inhibition; outcome: qHTS inhibition; further: nearly all actives have a fitted effect of over 60% in size
How it was run: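 Recombinant human AChE (50 mU/mL in the enzyme mix) and human liver microsomes (0.25 mg/mL final) were preincubated with compound and NADPH (0.25 mg/mL final) for 30 min at 37 C. Acetylthiocholine/DTNB was then added; thiocholine was read colorimetrically after 10 min at room temperature.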
On the % scale 0 is the no-effect control and ±100 the full control effect.

Sequence of Acetylcholinesterase (Homo sapiens) (P22303 whole entry, looked up): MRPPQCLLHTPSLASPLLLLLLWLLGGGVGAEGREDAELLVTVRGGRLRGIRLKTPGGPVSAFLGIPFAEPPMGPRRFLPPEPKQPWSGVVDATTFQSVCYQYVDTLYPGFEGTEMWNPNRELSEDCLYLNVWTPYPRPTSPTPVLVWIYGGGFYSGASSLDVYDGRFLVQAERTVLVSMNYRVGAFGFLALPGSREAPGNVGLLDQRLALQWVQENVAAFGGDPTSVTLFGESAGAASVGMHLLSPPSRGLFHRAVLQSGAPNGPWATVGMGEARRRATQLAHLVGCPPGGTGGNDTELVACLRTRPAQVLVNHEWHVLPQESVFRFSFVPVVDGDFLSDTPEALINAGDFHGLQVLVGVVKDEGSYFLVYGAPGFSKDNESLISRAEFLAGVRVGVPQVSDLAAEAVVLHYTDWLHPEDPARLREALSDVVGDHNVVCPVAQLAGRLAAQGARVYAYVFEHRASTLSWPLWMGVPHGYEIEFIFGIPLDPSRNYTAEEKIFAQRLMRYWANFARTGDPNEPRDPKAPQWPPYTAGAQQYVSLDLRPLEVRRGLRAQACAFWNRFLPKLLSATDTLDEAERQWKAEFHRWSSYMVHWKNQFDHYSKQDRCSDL

Nc1nc(-c2ccccc2)cs1
inactive: Potency [1] | Potency [2] | Potency [3] | Potency [4]

CC(C)(COC(=O)c1ccccc1)COC(=O)c1ccccc1
inactive: Potency [1] | Potency [2] | Potency [3] | Potency [4]

C#C[C@]1(OC(C)=O)CC[C@H]2[C@@H]3CCC4=C/C(=N/O)CC[C@@H]4[C@H]3CC[C@@]21CC
inactive: Potency [1] | Potency [2] | Potency [3] | Potency [4]

CCCCc1ccc2nc(NC(=O)OC)[nH]c2c1
inactive: Potency [1] | Potency [2] | Potency [3] | Potency [4]

Cc1cc(-n2nc3ccc(Cl)cc3n2)c(O)c(C(C)(C)C)c1
inactive: Potency [1] | Potency [2] | Potency [3] | Potency [4]

CC[C@@H](N)CO
inactive: Potency [1] | Potency [2] | Potency [3] | Potency [4]

CC(C)(C)c1csc(-c2cc3cc(OCc4ccccc4CC(=O)O)ccc3o2)n1
inactive: Potency [1] | Potency [2] | Potency [3] | Potency [4]

CN1CCN(C2=Nc3ccccc3Oc3ccc(Cl)cc32)CC1
inactive: Potency [1] | Potency [2] | Potency [3] | Potency [4]

O=C(N/N=C/c1ccccc1O)c1ccncc1
inactive: Potency [1] | Potency [2] | Potency [3] | Potency [4]

COC(=O)c1cc(Cl)cc(Cl)c1
inactive: Potency [1] | Potency [2] | Potency [3] | Potency [4]

CC1=CC[C@@]23C[C@@H]1C(C)(C)[C@@H]2CC[C@H]3C
inactive: Potency [1] | Potency [2] | Potency [3] | Potency [4]

Nc1ccccc1S(=O)(=O)c1ccccc1
inactive: Potency [1] | Potency [2] | Potency [3] | Potency [4]

C=CCCCCCCCCCCCC
inactive: Potency [1] | Potency [2] | Potency [3] | Potency [4]

NS(=O)(=O)c1cc2c(cc1Cl)NC(CSCc1ccccc1)=NS2(=O)=O
inactive: Potency [1] | Potency [2] | Potency [3] | Potency [4]

CC12CC3CC(C)(C1)CC(N)(C3)C2
inactive: Potency [1] | Potency [2] | Potency [3] | Potency [4]

Cc1ccc(S)cc1
inactive: Potency [1] | Potency [2] | Potency [3] | Potency [4]

ON(Cc1ccccc1)Cc1ccccc1
inactive: Potency [1] | Potency [2] | Potency [3] | Potency [4]

C=C(C)CCCC(C)CCO (stereo not drawn)
inactive: Potency [1] | Potency [2] | Potency [3] | Potency [4]

c1ccc(-c2nc[nH]c2-c2ccccc2)cc1
inactive: Potency [1] | Potency [2] | Potency [3] | Potency [4]

CC(=O)N(CC(=O)N(C)C)c1ccccc1
inactive: Potency [1] | Potency [2] | Potency [3] | Potency [4]

CC(C)=CCNc1ncnc2c1ncn2[C@@H]1O[C@H](CO)[C@@H](O)[C@H]1O
inactive: Potency [1] | Potency [2] | Potency [3] | Potency [4]

CCC(C(=O)OCCOCCN(CC)CC)c1ccccc1 (stereo not drawn)
inactive: Potency [1] | Potency [2] | Potency [3] | Potency [4]

Cc1ccc(O)c([N+](=O)[O-])c1
inactive: Potency [1] | Potency [2] | Potency [3] | Potency [4]

OC[C@H]1O[C@@H](O[C@@H]2[C@@H](CO)O[C@](O)(CO)[C@H]2O)[C@H](O)[C@@H](O)[C@H]1O
inactive: Potency [1] | Potency [2] | Potency [3] | Potency [4]

Nc1ccc(F)c([N+](=O)[O-])c1
inactive: Potency [1] | Potency [2] | Potency [3] | Potency [4]

COC(=O)/C=C(/C)N
inactive: Potency [1] | Potency [2] | Potency [3] | Potency [4]

OCC(CO)N[C@H]1C[C@](O)(CO)[C@@H](O)[C@H](O)[C@H]1O
inactive: Potency [1] | Potency [2] | Potency [3] | Potency [4]

CC(C)C1CCC(C(=O)N[C@H](Cc2ccccc2)C(=O)O)CC1 (stereo partly drawn)
inactive: Potency [1] | Potency [2] | Potency [3] | Potency [4]

Cc1ccc(C(C)c2ccc(C)c(C)c2)cc1C
inactive: Potency [1] | Potency [2] | Potency [3] | Potency [4]

O=Cc1cc(O)ccc1Br
inactive: Potency [1] | Potency [2] | Potency [3] | Potency [4]

COC(=O)C1=C(C)NC(C)=C(C(=O)OC(C)(C)CN(C)CCC(c2ccccc2)c2ccccc2)C1c1cccc([N+](=O)[O-])c1 (stereo not drawn)
inactive: Potency [1] | Potency [2] | Potency [3] | Potency [4]

C[C@H](CN1CCCC1)C(=O)c1ccc(C(F)(F)F)cc1
inactive: Potency [1] | Potency [2] | Potency [3] | Potency [4]

Cc1ccc(N/N=c2\c(=O)cc/c(=N\Nc3ccc(S(=O)(=O)O)cc3)c2=O)c(C)c1
inactive: Potency [1] | Potency [2] | Potency [3] | Potency [4]

CCc1ccc(O)c(OC)c1
inactive: Potency [1] | Potency [2] | Potency [3] | Potency [4]

CC(=O)OCC(=O)[C@@]1(O)[C@H](OC(C)=O)C[C@H]2[C@@H]3CCC4=CC(=O)C=C[C@]4(C)[C@@]3(F)[C@@H](O)C[C@@]21C
inactive: Potency [1] | Potency [2] | Potency [3] | Potency [4]

Cc1cccc2nccnc12
inactive: Potency [1] | Potency [2] | Potency [3] | Potency [4]

O=C(O)c1cc(=O)c2ccccc2o1
inactive: Potency [1] | Potency [2] | Potency [3] | Potency [4]

CCCCOCC
inactive: Potency [1] | Potency [2] | Potency [3] | Potency [4]

CCO[Si](C)(C)OCC
inactive: Potency [1] | Potency [2] | Potency [3] | Potency [4]

CCN(CC)c1cccc(C)c1
inactive: Potency [1] | Potency [2] | Potency [3] | Potency [4]

COc1ccc(NS(=O)(=O)c2ccc(N)cc2)nn1
inactive: Potency [1] | Potency [2] | Potency [3] | Potency [4]

C=CC(=C)CC/C=C(\C)CCC=C(C)C
inactive: activity, negative = inhibition [1] -2.99% [at 23.6 µM] | activity change, negative = inhibition [2] 0.554% [at 23.6 µM] | activity change, negative = inhibition [3] -5.88% [at 23.8 µM] | activity change, negative = inhibition [4] -0.162% [at 23.6 µM]
